Records with an inconclusive call do not appear. Active and inactive are the calls of the source. Rule for the calls: active = hit-call score of the fitted dose curve at least 0.9, where 1 is the maximum; inconclusive = response in the unintended direction; inactive = score below 0.9.
Experiment: Tanguay_ZF_120hpf_PIG_legacy: (Legacy) Oregon State University Tanguay Lab 120 Hour Post-fertilization zebrafish Assay for Pigmentation Malformation (AID 2283650);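 note: dechorionated Tropical 5D zebrafish embryos exposed singly from 6 to 120 hpf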
Description: Tanguay_ZF_120hpf_legacy is a whole embryo, multiplexed endpoint assay using zebrafish larvae exposed for 120 hours post fertilization on a 96-well plate.Tanguay_ZF_120hpf_PIG_legacy is one of one assay component(s) measured or calculated from the Tanguay_ZF_120hpf_legacy assay. It is designed to make measurements of zebrafish development as detected with brightfield microscopy of developing zebrafish embryos.Data from the assay component Tanguay_ZF_120hpf_PIG_legacy was analyzed into 1 assay endpoints. This assay endpoint, Tanguay_ZF_120hpf_PIG_legacy, was analyzed in the positive analysis fitting direction relative to DMSO as the negative control and baseline of activity. Using a type of morphology reporter, gain-of-signal activity can be used to understand changes in developmentals as they relate to the whole embryo. To generalize the intended target to other relatable targets, this assay endpoint is annotated to the zebrafish development intended target family, where the subfamily is embryonic pigmentation.
Zebrafish husbandry: Tropical 5D wild-type adult zebrafish were housed in at an approximate density of 1000 per 100 gallon tank at the Sinnhuber Aquatic Research Laboratory, Oregon State University, Corvallis, OR. Each tank was kept at standard laboratory conditions of 28C on a 14-h light/10-h dark photoperiod in fish water consisting of reverse osmosis water supplemented with a commercially available salt (Instant Ocean). Spawning funnels were placed into the tanks the night prior, and embryos were collected and staged. To increase bioavailability, the chorion was enzymatically removed using pronase (63.6mg/ml, >/= 3.5U/mg, Sigma-Aldrich: P5147) at 4 hours post fertilization (hpf) using a custom automated dechorionator.Chemical exposures: Six hpf dechorionated embryos were placed 1 embryo per well in a 96-well plate prefilled with 90 ul of EM using automated embryo placement systems (AEPS). Ten microliters of each row of dilution plate 2 was added to 2 exposure plates. The final DMSO concentration used was 0.64% (vol/vol). Thirty-two embryos were also exposed to 5uM trimethyltin chloride (positive control). Plates were sealed to prevent evaporation and foil covered to reduce light exposure and kept in a 28C incubator. Embryos were statically exposed until 120 hpf. At 24 hpf, embryos were assessed for photomotor response using a custom photomotor response analysis tool (PRAT) and for developmental toxicity endpoints (MO24: mortality at 24 hpf, DP: developmental progression, SM: spontaneous movement, and NC: notochord distortion). At 120 hpf, locomotor activity was measured using Viewpoint Zebralab and assessed for 18 endpoints. Zebrafish acquisition and analysis program (ZAAP), a custom program designed to inventory, acquire, and manage zebrafish data, was used to collect developmental endpoints as either present or absent (i.e., binary responses were recorded). If mortality occurred for an embryo (at either 24 or 120 hpf), the non-mortality endpoints were not measured.

Row | Structure (SMILES) | outcome | AC50
1 | CCc1ccc(O)c(C(C)(C)C)c1 | inactive | 
2 | CCCCOC(=O)c1ccccc1 | inactive | 
3 | NC(N)=O | inactive | 
4 | Nc1ccn([C@@H]2O[C@H](CO)[C@@H](O)[C@@H]2O)c(=O)n1 | inactive | 
5 | CCCCCCCCCC | inactive | 
6 | c1ccc2ncccc2c1 | inactive | 
7 | Cn1cc[nH]c1=S | inactive | 
8 | c1ccc(C(O[C@@H]2CCCN(CCc3ccc4c(c3)OCO4)C2)c2ccccc2)cc1 |  | 42.4 µM (active)
9 | NNC(=O)c1ccncc1 | inactive | 
10 | COCc1nnc(-c2ccc[n+]([O-])c2)n1-c1c(Cl)c(Cl)cc2[nH]c(=O)c(=O)[nH]c12 | inactive | 
11 | OC(Cn1cncn1)(Cn1cncn1)c1ccc(F)cc1F | inactive | 
12 | NC(=O)NN=Cc1ccc([N+](=O)[O-])o1 | inactive | 
13 | CCCCCOC(C)=O | inactive | 
14 | O=S1(=O)CCCO1 | inactive | 
15 | C=CCc1cc(S(=O)(=O)c2ccc(O)c(CC=C)c2)ccc1O | inactive | 
16 | Cc1ncc([C@@H](CCCCCCc2ccc3c(n2)NCCC3)CC(=O)O)cn1 | inactive | 
17 | CC(=O)c1ccccc1 | inactive | 
18 | Cc1nccn1-c1ccc(Sc2cccc(C3(C(N)=O)CCOCC3)c2)cc1 | inactive | 
19 | OCCNCCO | inactive | 
20 | CC(C)CCCCCCOC(=O)C1CCCCC1C(=O)OCCCCCCC(C)C (stereo not given) | inactive | 

Row | Structure (SMILES) | outcome | AC50
21 | Cc1ccc(S(=O)(=O)NC(=O)NN2CCCCCC2)cc1 | inactive | 
22 | CCOc1ccc2[nH]cc(C(=O)NCc3ccccc3)c(=O)c2n1 | inactive | 
23 | O=S(=O)(O)c1ccc(N=Nc2c(O)ccc3cc(S(=O)(=O)O)ccc23)cc1 | inactive | 
24 | OCc1ccccc1 | inactive | 
25 | Cn1c(=O)c2[nH]cnc2n(C)c1=O | inactive | 
26 | CCCc1ccccc1 | inactive | 
27 | CC1(C)C(=O)N(Cl)C(=O)N1Cl | inactive | 
28 | CCc1cccc(CC)c1N | inactive | 
29 | O=c1[nH]cnc2c1ncn2[C@H]1CC[C@@H](CO)O1 | inactive | 
30 | CC(C)C(=O)Nc1ccc([N+](=O)[O-])c(C(F)(F)F)c1 | inactive | 
31 | CCCCCCCCCCCCCCCCOS(=O)(=O)O | inactive | 
32 | C[C@]12C=CC(=O)C=C1CC[C@H]1[C@@H]3C[C@@H](O)[C@](O)(C(=O)CO)[C@@]3(C)C[C@H](O)[C@@]12F | inactive | 
33 | c1ccc2c(c1)-c1cccc3c1c-2cc1ccccc13 | inactive | 
34 | CC(C)c1nnc2ccc(-c3ocnc3-c3cc(F)ccc3F)cn12 | inactive | 
35 | CCCCCCCCN(C)C | inactive | 
36 | Cc1nc(-c2ccccn2)ncc1C(=O)Nn1cc(C)c2cc(F)ccc21 | inactive | 
37 | OC[C@H]1O[C@@](CO)(O[C@H]2O[C@H](CO)[C@@H](O)[C@H](O)[C@H]2O)[C@@H](O)[C@@H]1O | inactive | 
38 | CCCCCCCC1CCC(=O)O1 (stereo not given) | inactive | 
39 | C=CN1CCCC1=O | inactive | 
40 | OCC(CO)(CO)CO | inactive | 

— PubChem BioAssay (EPA / NIEHS)
